High-throughput results from PubChem BioAssay.
In the library only some 3% were active in any assay of this set; here they are far more common.
PPC-1+TRAIL kill: compounds killing PPC-1 cancer cells with TRAIL present, primary screen, TRAIL potentiator project, ATPLite luminescence, uHTS. PPC-1 cells + TRAIL, ATPLite viability luminescence. AID 1443, 2008. cell killing (% activity), % at 4 µM or 5 µM. hit rate 0.41% among 220,000;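 active = cell killing above 50% in the first pass at 4 µM, then a duplicate retest at 5 µM averaging 50% or more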;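 note: plate controls were cells with TRAIL plus DMSO for no effect and medium-only wells lacking cells for full effect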
C8 TRAIL sens: viability loss with TRAIL in NB7+C8 cells, primary screen, TRAIL sensitizer project, cell-based, ATPlite luminescence. AID 624354, 2012. inhibition (viability loss, TRAIL sensitization), % at 10 µM. hit rate 1% among 360,000;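 active = compounds causing at least 50% loss of cell viability in the single-dose screen, relative to plate controls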
SENP8 block-1: human SENP8 protease inhibitors, primary screen, biochemical, fluorescence, Nedd8 protein substrate, uHTS; Sentrin-specific protease 8 (Homo sapiens), Q96LD8; recombinant SENP8; inhibition, % at 20 µM; hit rate 0.64% among 360,000; AID 602440, 2012; in the data active = inhibition mostly above about 40%, no sharp cut-off; inactive = mostly below about 27%
Target sequence (Q96LD8 whole entry, looked up): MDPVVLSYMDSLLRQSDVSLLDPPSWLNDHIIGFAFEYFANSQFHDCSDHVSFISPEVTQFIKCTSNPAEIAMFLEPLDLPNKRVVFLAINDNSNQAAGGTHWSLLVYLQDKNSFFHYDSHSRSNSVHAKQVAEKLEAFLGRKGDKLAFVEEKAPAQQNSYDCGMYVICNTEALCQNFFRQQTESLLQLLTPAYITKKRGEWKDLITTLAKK
SENP7 block: SENP7 protease inhibitors, primary screen, biochemical, luminescence, uHTS | recombinant SENP7, Z-RLRGG-aminoluciferin luminescence, 40 min | Sentrin-specific protease 7 (Homo sapiens), Q9BQF6 | inhibition, % at 5 µM | hit rate 1.5% among 330,000;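 active = inhibition above about 50% at the single test dose, limit read from the data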;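 note: plate controls were DMSO with enzyme for no effect and no enzyme buffer wells for full effect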
Target sequence (Q9BQF6 706-1050 limits assumed): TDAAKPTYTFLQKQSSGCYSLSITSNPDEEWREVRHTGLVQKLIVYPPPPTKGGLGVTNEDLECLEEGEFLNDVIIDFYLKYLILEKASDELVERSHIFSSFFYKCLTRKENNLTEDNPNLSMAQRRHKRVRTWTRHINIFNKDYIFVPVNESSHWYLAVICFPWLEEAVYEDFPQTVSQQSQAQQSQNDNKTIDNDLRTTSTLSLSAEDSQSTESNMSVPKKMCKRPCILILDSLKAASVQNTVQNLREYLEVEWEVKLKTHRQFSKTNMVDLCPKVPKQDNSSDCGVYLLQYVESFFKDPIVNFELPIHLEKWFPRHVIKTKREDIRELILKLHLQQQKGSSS
SENP8 block-2: SENP8 protease inhibitors, primary screen, biochemical, luminescence. inhibition, % at 10 µM. hit rate 1.2% among 330,000. purified SENP8, Z-RLRGG-aminoluciferin cleavage. Sentrin-specific protease 8 (Homo sapiens), Q96LD8; in the data active = inhibition above about 50%
SENP6 block: SENP6 protease inhibitors, primary screen, biochemical, luminescence, uHTS; Recombinant SENP6 catalytic domain, aminoluciferin luminescence; inhibition, % at 10 µM; hit rate 1.8% among 330,000; AID 2599, 2010;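 active = inhibition above about 50% at the single tested dose, limit read from the data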;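 note: plate controls were DMSO wells with enzyme for no effect and DMSO wells lacking enzyme for full effect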
Numbers without * were called inactive; i = inactive; · = not tested or not shown.

SMILES | PPC-1+TRAIL kill | C8 TRAIL sens | SENP8 block-1 | SENP7 block | SENP8 block-2 | SENP6 block
CCCCCCCCOC(=O)c1cc([N+](=O)[O-])c(Sc2ncnc3nc[nH]c23)c([N+](=O)[O-])c1 | · | 67* | 11 | · | · | ·
O=C(c1ccco1)[C@@H]1[C@@H]2C(=O)N(c3ccccc3)C(=O)[C@@H]2C2c3ccccc3C=CN21 (stereo not given in full) | 20 | 22 | -2 | 7 | 64* | 87*
COC(=O)[C@@H](Cc1ccccc1)NC(=O)/C=C/[C@H]1O[C@@H](n2cnc3c(NC(=O)c4ccccc4)ncnc32)[C@H](O)[C@@H]1O | · | 5 | 19 | · | · | ·
NC(=S)NNC(=O)c1cccc(Cl)c1 | 4 | -9 | 18 | -4 | 4 | 3
COc1ccc(NC(=O)c2cc3ccccc3oc2=O)cc1 | · | 50 | 28 | · | · | ·
COc1cccc(N2CCN(C(=O)c3ccc(Cl)c(NC4=NC5CS(=O)(=O)CC5S4)c3)CC2)c1 (stereo not given) | · | 7 | 7 | -4 | -4 | -23
COc1ccc(Nc2nc(-c3cccnc3)cs2)c(OC)c1 | · | 3 | 7 | -18 | -9 | 12
Cc1cc2nc(NC(=O)C3(C)CCN3C(=O)C(C)C)[nH]c2cc1C (stereo not given) | · | -11 | 11 | · | · | ·
CCc1ccc(NC(=O)c2nc(S(=O)(=O)Cc3ccccc3)ncc2Cl)cc1 | · | 96* | 13 | -11 | -7 | 4
CS(=O)(=O)N1CCc2ccc(NC(=O)C3CCCO3)cc2C1 (stereo not given) | · | -5 | 2 | -2 | 10 | 3
Cc1cccc2sc(NNC(=O)c3ccc(S(=O)(=O)N4CC(C)CC(C)C4)cc3)nc12 (stereo not given) | 27 | 66* | 10 | 11 | 4 | 4
COc1ccc(/C=C2/Sc3ccc(C(=O)NCCN4CCCCCC4)cc3NC2=O)cc1 | · | 79* | 16 | 3 | -17 | -5
Cn1c(=O)cc2c3c(c(N4CCCCC4)ccc31)C(=O)c1ccccc1-2 | 12 | 17 | 39 | 0 | 16 | 29
CCCC(=O)N1CCN(c2ccc(NC(=O)c3ccc([N+](=O)[O-])o3)cc2Cl)CC1 | 36 | 59* | -416 | · | · | ·
C/C(=N\NC(=O)c1cccc(N/N=C(\C)c2ccco2)c1)c1ccco1 | -2 | -4 | -1 | · | · | ·
CCCCC(=O)Nc1ccc(C2C(=O)c3ccccc3C2=O)cc1 | · | 48* | 8 | -7 | 3 | 20
O=C(CCNc1ccc(F)c(Cl)c1)c1ccco1 | 9 | 19 | -3 | -17 | -14 | -22
Cc1cccc(NC2=NC(C)(C)N=C(N)N2)c1 | 44 | 71* | 13 | 3 | 6 | 5
CCC(Cc1ccccc1)NS(=O)(=O)c1ccc2c(c1)NC(=O)C(C)S2 (stereo not given) | · | 13 | 5 | -7 | -8 | -11
COc1ccc(/C=C2\CCCC3C2=NN(C(=O)COC(=O)CNC(=O)c2ccccc2)C3c2ccc(OC)cc2)cc1 (stereo not given) | 20 | 59* | -23 | -4 | -15 | -17
O=C(C[n+]1ccccn1)c1ccccc1 | · | -1 | 10 | -1 | -2 | 16
COc1cccc(-c2nc(-c3ccc(NC(=O)c4cccnc4)cc3)no2)c1 | -19 | 9 | 23 | 5 | -6 | -5
Cc1cc(C)c(S(=O)(=O)N2CCN(C(=O)c3ccc4c(c3)OCO4)CC2)c(C)c1 | · | -2 | 5 | 1 | 9 | 2
CN1C(=O)/C(=C2\SC(N)=NC2=O)c2ccccc21 | 10 | 0 | 43* | -6 | 8 | -9
COc1cccc2sc3cc(NCc4ccc(C)o4)ccc3c(=O)c12 | · | 11 | -466 | 58* | 42 | 30
SMILES | PPC-1+TRAIL kill | C8 TRAIL sens | SENP8 block-1 | SENP7 block | SENP8 block-2 | SENP6 block
CC(C)(C)c1ccc(C(=O)Nc2cccc(S(=O)(=O)NC3=NCCC3)c2)cc1 | · | 86* | 2 | -1 | -6 | 9
COc1ccccc1C(=O)Nc1nc2ccccc2[nH]1 | · | 96* | -23 | 101* | 97* | 98*
COc1ccc2c(c1)CCCC21SC(NC(C)=O)=NN1C(C)=O (stereo not given) | -4 | 0 | 17 | -12 | -10 | -21
O=C(Nc1cccc(Oc2c(F)c(F)c(F)c(F)c2F)c1)N1C[C@@H]2C[C@@H](C1)c1cccc(=O)n1C2 | -17 | -8 | 8 | -3 | -5 | -22
Cc1cccc(C)c1OCC(O)CNC(C)c1ccccc1 (stereo not given) | · | 11 | 19 | -1 | 2 | -38
CCc1ccc(/C=N/Nc2ncnc3nc[nH]c23)cc1 | 42 | 60* | 8 | 38 | 21 | 17
COc1cccc2cc(-c3n[nH]c(=S)n3C)oc12 | 1 | -16 | -432 | -5 | 5 | -16
OCC1OC(Oc2c[nH]c3ccccc23)C(O)C(O)C1O (stereo not given) | · | -5 | -220 | 13 | -3 | -1
OC(c1ccccc1)(c1ccccc1)C1CCN(CCCOc2ccc3c(c2)CCCC3)CC1 | · | 66* | 13 | · | · | ·
O=c1[nH]c(CCl)nc2cc(-c3ccc(F)cc3)sc12 | · | 81* | -2 | 47 | 79* | 89*
O=C(O)c1cccc(NC2=C(n3nnc4ccccc43)C(=O)c3ccccc3C2=O)c1 | 11 | 8 | 69* | 24 | 38 | -8
COc1ccc(C(=O)NCCN(C)C)c2nc3ccccc3cc12 | · | 51* | -7 | · | · | ·
CCOc1ccc(/C=N/Nc2cc(C)nc(N3CCOCC3)n2)cc1 | 26 | 7 | 26 | 2 | -3 | -20
CCN(C(=O)CN1CCC(C(=O)OC)CC1)c1c(N)n(Cc2ccccc2)c(=O)[nH]c1=O | · | -17 | 2 | -1 | -6 | -2
O=C(CN1C(=O)S/C(=C/c2ccc(N3CCOCC3)cc2)C1=O)N1CCOCC1 | 49 | 61* | -30 | 2 | -6 | 0
CC(C)c1ccc(/C=N/NC(=O)c2c(Cl)cnn2C)cc1 | 42 | 83* | 25 | 8 | 7 | 45
Nc1ccc(-c2nc3ncccc3o2)c(Cl)c1 | 22 | 53* | -370 | -5 | 1 | -20
O=C(Nc1nc2ccccc2[nH]1)c1ccc([N+](=O)[O-])cc1 | 48 | 51* | 23 | 85* | 15 | 43
COC1=C(c2ccccc2)C(=O)c2ccccc2C1=O | 1 | 0 | 92* | 13 | 3 | 28
COC(CNC(=O)c1cccnc1)OC | -5 | 10 | 1 | 2 | 0 | 0
Cc1ccc(/C=C2\SC(=S)N(C3CCS(=O)(=O)C3)C2=O)o1 (stereo not given) | 28 | 7 | 56* | 11 | -6 | 23
COc1cccc2sc(N)nc12 | · | -3 | 9 | -8 | 5 | 2
Cc1cc(N/N=C/c2ccc(O)cc2O)nc(-n2nc(C)cc2C)n1 | 55* | 36 | -27 | · | · | ·
Cc1cc(=O)c2c(o1)C(=O)c1occc1C2=O | · | -6 | 75* | · | · | ·
